Here are results for two compounds from PubChem BioAssay (NCATS).

Results filed as inconclusive are left out. Activity calls are given as the source filed them. Unless noted, calls follow the shape of the dose curve; as a rule, active = well fitted curve in the direction sought with a large enough effect; inconclusive = small, poorly fitted or top-dose-only effect, or another doubt; inactive = no such curve, though single readings can be large; an effect the other way counts as inactive or inconclusive.

A short description of test [1]: HEK-293 Cancer Cell Toxicity qHTS against the NCATS CANVASS Library (AID 1347355). Also: nearly all actives have a fitted effect of over 65% in size. Also: potency is read from the fitted curve at half-maximal effect. In outline: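 First, 1000 cells go into each well and rest for 4 hours. Next, an 11-point dilution range is pinned in. Plates then incubate 72 hours before CellTiter-Glo addition and luminescence reading.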
For orientation: qHTS replaces the single test concentration by a dilution series.

Test [2] is described as follows: HPAF-II 24hr Apoptosis Induction qHTS against the NCATS CANVASS Library (AID 1347356). The essentials: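 Cells seeded at 500 per well, then compounds pin-transferred in an 11-point concentration series. After 24 hours at 37 degrees C, Caspase-Glo 3/7 was added and luminescence measured following 15 min at room temperature.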
Test [3] can be described thus: HPAF-II 12hr Apoptosis Induction qHTS against the NCATS CANVASS Library (AID 1347358). The essentials:
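Cells plated at 500 per well are dosed with compound and incubated 12 hours at 37 degrees C. Caspase-Glo 3/7 reagent is added and, after 15 min at room temperature, luminescence proportional to caspase activity is measured.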

The nature of test [4]: HEK293 24hr Apoptosis Induction qHTS against the NCATS CANVASS Library (AID 1347359). The essentials: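 Caspase-3/7 activation measured as luminescence from the DEVD-based Caspase-Glo reagent, 15 min at room temperature, following 24-hour compound treatment of HEK293 cells.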
Test [5] in a line: HPAF-II 18hr Apoptosis Induction qHTS against the NCATS CANVASS Library (AID 1347360). The essentials:
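Caspase-Glo 3/7 luminescence (DEVD substrate) after 15 min RT; HPAF-II, 500 cells/well, 18 h compound exposure at 37 degrees C, qHTS series; doxorubicin control 0.1nM - 4uM.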

A short description of test [6]: HEK293 12hr Apoptosis Induction qHTS against the NCATS CANVASS Library (AID 1347361). In outline: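 500 HEK293 cells/well; cpds pin-transferred, 11-pt conc series; 12 h, 37 degrees C/5% CO2; Caspase-Glo 3/7 added, 15 min RT dark; luminescence.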
Test [7] deals with NAD(P)H diaphorase (Clostridium kluyveri). Briefly: Diaphorse counterscreen qHTS: Assay Interference Panel against the NCATS CANVASS Library (AID 1347362). The essentials: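 Counterscreen for coupling-enzyme interference: resorufin fluorescence from resazurin/NADH turnover, read after 5 min at room temperature. Compounds were tested over an 11-point series after 15 min dark preincubation with diaphorase in PBS-Tween.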

The target in test [8] is Luciferin 4-monooxygenase (Photinus pyralis) (UniProt P08659). Briefly: Firefly luciferase counterscreen qHTS: Assay Interference Panel against the NCATS CANVASS Library (AID 1347363). Also: series mostly up to about 57 µM. The essentials:
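Luminescence inhibition readout: compounds (11-point qHTS) sat 15 min at room temperature with substrate mix (0.013 mM luciferin and ATP), then firefly luciferase was added and signal read 5 min later.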

Test [9] in a line: qHTS for ATAD5 Agonist screened against the NCATS CANVASS Library (AID 1347367). In outline: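 Luminescence read-out: ATAD5-driven luciferase in stably transfected HEK 293T cells, which rises post-transcriptionally with DNA damage. Cells were exposed 16hr at 37C to test compound; a CellTiter-Fluor fluorescence read (1hr) measured viability first.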
Test [10] can be described thus: J3T Cancer Cell Toxicity qHTS against the NCATS CANVASS Library (AID 1347371). Also: potency is read from the fitted curve at half-maximal effect. In outline:
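Luminescence from CellTiterGlo, reporting cellular ATP, serves as the viability measure after 72 hr compound treatment of J3T canine glioma cells seeded at 500 cells/well.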

Test [11] addresses Nuclear receptor subfamily 1 group I member 3 (Homo sapiens) (UniProt Q14994). As to the kind of experiment: qHTS for Constitutive Androstane Receptor (CAR) Agonist screened against the NCATS CANVASS Library (AID 1347373).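 Also: every well also contained 1.5 µM PK11195 alongside the test compound.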 The essentials:
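Cells were plated and allowed to attach for 4hr, then dosed with compound in an 11-point series alongside 1.5uM PK11195. After 24hr at 37C, viability was measured fluorometrically and CAR-driven CYP2B6 reporter luminescence was recorded.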

Test [12] can be described thus: qHTS for Hypoxia signaling pathway (HIF-1) agonists against the NCATS CANVASS Library (AID 1347375). The essentials: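 Cells plated and rested 5 h, compounds pinned in DMSO across 11 concentrations, incubated 17 h at 37C, loaded with CCF4-AM for 2 h, fluorescence read at 460 and 530 nm, then CellTiter-Glo luminescence measured for viability and normalization.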
The nature of test [13]: 10-beta competent E. coli microbial cell viability qHTS against the NCATS CANVASS Library (AID 1347376). Also: series mostly up to about 46 µM. The essentials:
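Bacterial suspension diluted to 0.2 OD was dosed with compounds, 11-point series, then held overnight at 37C. BacTiter-Glo reagent was added, and after 20 min at room temperature ATP-dependent luminescence was measured.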

Test [14] in a line: qHTS for H2AX Agonists against the NCATS CANVASS Library (AID 1347378). In outline: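 TR-FRET readout (ex 320 nm, em 665/620 nm ratio) of phospho-H2AX (S139) in CHO-K1 lysates. Cells treated 3 hr at 37C with compound titration, 0.76% DMSO; lysis 30 min, antibody detection 24 hr at RT.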
A short description of test [15]: Inflammasome Signaling qHTS Counterscreen: IL-1-beta AlphaLISA counterscreen against the NCATS CANVASS Library (AID 1347381).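 Also: cell-free check with purified IL-1β in medium and no THP-1 cells; series mostly up to about 57 µM.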 The essentials:
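Purified IL-1-beta (4 pg/well) + compound, 11-pt conc. series; acceptor beads 6 ug/mL + biotin-Ab 0.6 nM final, 1 h RT; SA-donor 24 ug/ml final, 30 min dark RT; read ex 680/em 615.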

Test [16] can be described thus: Cytotoxicity qHTS for assessment of Hepg2 cells membrane integrity screened against the NCATS CANVASS Library (AID 1347387). In outline: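 Cells were seeded at 2000 per well and left overnight to attach. Compounds were pin-transferred to give 0.59 nM - 46 uM in an 11-point series and incubated 5 hr at 37C. CytoTox-ONE reagent was added and, after 10 min at room temperature, fluorescence (ex 560, em 590 nm) was read.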

A short description of test [17]: qHTS for activators of dead-cell proteases activity screened against the NCATS CANVASS Library (AID 1347392).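 Also: luminescence from protease leaking out of membrane-damaged cells cleaving impermeant substrate; rising signal means more cytotoxicity.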 The essentials:
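Luminescent dead-cell protease readout (AAF-aminoluciferin, 15 min, room temperature) after 5 h compound treatment of HepG2 cells (2000/well, pre-attached 18 h). Eleven concentrations.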

Test [18] in a line: Redox Reaction Profiling qHTS: Assay Interference Panel against the NCATS CANVASS Library (AID 1347401). In outline: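 Redox-cycling liability assessed as DTT-driven conversion of resazurin (5 uM, with 200 uM DTT, HEPES pH 7.3) to fluorescent resorufin. Fluorescence at 525/598 nm measured initially and after 15 min dark incubation.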
The nature of test [19]: qHTS for inhibitors of Rabies Virus screened against the NCATS CANVASS Library (AID 1347402; calls by dose curve; also: series mostly up to about 46 µM).

Chain of Nuclear receptor subfamily 1 group I member 3 (Homo sapiens) (Q14994 whole entry, looked up): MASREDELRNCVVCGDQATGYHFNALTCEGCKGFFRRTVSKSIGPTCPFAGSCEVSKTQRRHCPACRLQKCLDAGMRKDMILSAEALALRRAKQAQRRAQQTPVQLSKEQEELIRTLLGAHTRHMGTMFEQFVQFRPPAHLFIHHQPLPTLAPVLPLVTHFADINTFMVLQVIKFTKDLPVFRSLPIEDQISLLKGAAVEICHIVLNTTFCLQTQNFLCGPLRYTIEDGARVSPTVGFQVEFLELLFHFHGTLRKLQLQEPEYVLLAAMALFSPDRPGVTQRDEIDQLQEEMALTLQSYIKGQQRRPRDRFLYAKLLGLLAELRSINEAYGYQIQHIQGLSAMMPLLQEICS
Chain of Luciferin 4-monooxygenase (Photinus pyralis) (P08659 whole entry, looked up): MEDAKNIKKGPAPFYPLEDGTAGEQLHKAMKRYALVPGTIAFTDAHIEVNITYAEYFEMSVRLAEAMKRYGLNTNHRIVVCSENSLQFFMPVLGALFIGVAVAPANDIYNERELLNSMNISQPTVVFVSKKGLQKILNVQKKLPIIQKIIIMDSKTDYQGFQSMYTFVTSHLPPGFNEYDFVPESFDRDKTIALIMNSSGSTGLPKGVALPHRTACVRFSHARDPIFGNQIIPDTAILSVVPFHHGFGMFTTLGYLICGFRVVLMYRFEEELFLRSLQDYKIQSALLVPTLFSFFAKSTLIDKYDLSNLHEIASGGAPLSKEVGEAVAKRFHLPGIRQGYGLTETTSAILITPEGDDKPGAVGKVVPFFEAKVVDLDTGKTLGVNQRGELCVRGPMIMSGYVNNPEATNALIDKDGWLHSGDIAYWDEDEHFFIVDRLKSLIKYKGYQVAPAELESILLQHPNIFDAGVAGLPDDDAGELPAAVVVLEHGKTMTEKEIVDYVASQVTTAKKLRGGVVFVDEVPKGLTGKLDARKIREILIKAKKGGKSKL

As to `CO[C@H]1[C@H](O[C@H]2CC[C@]3(C=O)[C@H]4CC[C@]5(C)[C@@H](C6=CC(=O)OC6)CC[C@]5(O)[C@@H]4CC[C@]3(O)C2)O[C@H](C)[C@H](O)[C@@H]1OC`, the Potency in test [1] was 105 nM (active); in test [10], 372 nM (active). The compound was called inactive in test [2], in [3], in [4], in [5], in [6] and in test [12]. The compound was called inactive in test [13], in test [15], in test [16] and in [17]. The Potency entry in [7], in test [8], in test [9], in [11], in test [14] and in test [18] was “inactive” in each case.

Take `C/C=C1/CN2CC[C@@]34c5ccccc5N(C)[C@@H]3[C@@H]2C[C@@H]1[C@H]4C(=O)OC`: the Potency result in test [1], in [7], in test [8], in [9], in test [10] and in test [11] was “inactive” each time. Further, the Potency result in test [14] and in test [18] was “inactive” each time. Moreover, the call in [2], in test [3], in [4], in test [5], in test [6] and in [12] was inactive. The compound was called inactive in [13], in [15], in test [16], in test [17] and in test [19].
